# Only some compounds are listed: those with a hit (about 2.5% of all), similar ones and a draw of the others.
# Pol kappa inh-1: blocks human DNA polymerase kappa activity; Potency, µM (titrated, usually from 107 µM), inactives show top-dose activity, negative = inhibition, usual class: inhibitors; purified Pol kappa, fluorescent DNA synthesis assay, 10 min; actives 0.53% (n = 400,000); AID 588579; further: potency means the concentration at half of the fitted maximal effect; on the % scale 0 is the no-effect control and ±100 the full control effect
# Target sequence (Q9UBT6 whole entry, looked up): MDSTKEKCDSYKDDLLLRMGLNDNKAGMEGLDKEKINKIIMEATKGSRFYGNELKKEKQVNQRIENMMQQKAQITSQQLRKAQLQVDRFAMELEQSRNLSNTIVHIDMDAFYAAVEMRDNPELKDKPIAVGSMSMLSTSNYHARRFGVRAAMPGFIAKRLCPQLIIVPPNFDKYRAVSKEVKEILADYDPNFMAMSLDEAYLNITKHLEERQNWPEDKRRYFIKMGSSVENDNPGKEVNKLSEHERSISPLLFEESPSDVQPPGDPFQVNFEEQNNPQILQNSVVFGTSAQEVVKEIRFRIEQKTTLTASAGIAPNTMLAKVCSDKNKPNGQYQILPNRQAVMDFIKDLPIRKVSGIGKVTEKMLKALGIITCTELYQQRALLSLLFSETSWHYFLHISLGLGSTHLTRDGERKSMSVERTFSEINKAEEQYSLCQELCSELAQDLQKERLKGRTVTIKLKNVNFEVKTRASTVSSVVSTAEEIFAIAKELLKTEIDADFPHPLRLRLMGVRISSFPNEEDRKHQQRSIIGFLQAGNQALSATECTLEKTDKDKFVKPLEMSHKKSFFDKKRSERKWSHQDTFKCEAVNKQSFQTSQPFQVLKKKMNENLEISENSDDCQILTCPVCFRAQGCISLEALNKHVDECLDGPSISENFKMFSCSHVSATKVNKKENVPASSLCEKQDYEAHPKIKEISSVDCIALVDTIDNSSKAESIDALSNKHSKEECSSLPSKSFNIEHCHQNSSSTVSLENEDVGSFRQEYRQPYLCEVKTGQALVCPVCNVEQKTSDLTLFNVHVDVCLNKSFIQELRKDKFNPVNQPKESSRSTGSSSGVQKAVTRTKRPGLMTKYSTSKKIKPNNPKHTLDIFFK
#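 10 nM Pol kappa preincubated 15 min at room temperature with compounds, then reaction started with substrate at 50 nM final. Fluorescence read kinetically at 0 and 10 min; buffer-only wells served as negative control.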
# L3MBTL1 inh: blocks human L3MBTL1 | Q9Y468 | Potency, µM (highest dose often 57.1 µM), for the others: at the top dose activity, negative = inhibition, actives largely listed as inhibitors | AlphaScreen L3MBTL1–H3K9me1 peptide binding | actives 0.66% (n = 230,000) | AID 485360; further: potency means the concentration at half of the fitted maximal effect; on the % scale 0 is the no-effect control and ±100 the full control effect; nearly all actives have a fitted effect of over 60% in size
#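 First, the protein-peptide complex forms for 30 min at room temperature (L3MBTL1 50 nM, biotinylated H3K9me1 peptide 75 nM). Next, compounds are pin-transferred and incubated 30 min. Finally, AlphaScreen beads are added and read after 30 min.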
# Pol iota inh: inhibitors of human DNA polymerase iota; Q9UNA4; AID 588590; Potency, µM (titrated, usually from 115 µM), inactives show top-dose activity, negative = inhibition, usual class: inhibitors; actives 1% (n = 390,000); Pol iota fluorescent replication assay, 10 min; further: potency means the concentration at half of the fitted maximal effect
#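 Pol iota at 10 nM preincubated 15 min with compounds at room temperature; reaction started with fluorescent substrate, 50 nM final. Fluorescence read kinetically at 0 and 10 min; buffer-only wells as negative control.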
# POLB inh: DNA polymerase beta (human) inhibition | AID 485314 | Pol beta primer extension/strand displacement, fluorescence kinetic | Potency, µM (highest dose often 114 µM), for inactives: top-dose activity change, negative = inhibition, most hits filed as inhibitors | actives 1.3% (n = 340,000); further: potency means the concentration at half of the fitted maximal effect; on the % scale 0 is the no-effect control and ±100 the full control effect
#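 Pol beta (10 nM) and compounds were preincubated 15 min at room temperature, then 50 nM substrate (final) started primer extension/strand displacement. Reads were taken at 0 and 10 min; concentration-response data were fitted to a four-parameter Hill equation.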
# Pol eta inh-1: blocks human DNA polymerase eta activity | Q9Y253 | recombinant Pol eta, fluorescent DNA replication assay | Potency, µM (highest dose often 114 µM), for inactives: top-dose activity change, negative = inhibition, usual class: inhibitors | actives 1.2% (n = 390,000) | AID 588591; further: potency means the concentration at half of the fitted maximal effect; on the % scale 0 is the no-effect control and ±100 the full control effect
#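 Fluorescent replication assay: 50 nM final substrate added after a 15 min room-temperature compound preincubation with 10 nM enzyme. Signal taken at 0 min and again at 10 min.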
# APEX1 inh: blocks human APE1 abasic DNA cleavage | P27695 | recombinant APE1, TAMRA/BHQ-2 abasic DNA cleavage fluorescence | Potency, µM (series often up to 65.8 µM), for inactives: at the top dose activity change, negative = inhibition, actives largely listed as inhibitors | actives 0.35% (n = 350,000);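 further: potency means the concentration at half of the fitted maximal effect; plate controls were vehicle for no effect and reference inhibitor for full effect; nearly all actives have a fitted effect of over 55% in size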
#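 Measures dequenching upon AP-site incision of a 5'-TAMRA/3'-BHQ-2 THF-containing duplex, 50 nM; human APE1 0.75 nM after 15 min room-temperature exposure to compound; kinetic three-point read at one-minute spacing.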
# GALK confirm: galactokinase (human) inhibition, confirmation. shares compounds with Pol eta inh-1. Potency, µM (doses to about 115 µM), inactives show at the highest dose activity, negative = inhibition, most hits filed as inhibitors. purified GALK, Kinase-Glo ATP depletion luminescence. actives 70% (n = 150)
# Redox cycling: counter-screen for GALK inhibitors: redox cycling H2O2 generation; shares compounds with Pol eta inh-1; Phenol red-HRP H2O2 redox cycling, absorbance 600 nm; Potency, µM (titrated, usually from 115 µM), for the others: at the top dose activity change, negative = H2O2 signal, hits mostly inhibitors; actives 40% (n = 150)
# HEK293 viability: HEK-293 cytotoxicity, GALK inhibitor secondary; shares compounds with Pol eta inh-1; HEK-293 viability, ATP luminescence (CellTiter-Glo), 24/48 h; Potency, µM (top dose mostly 46.1 µM), for the others: top-dose activity change, negative = cytotoxicity, most hits filed as inhibitors; actives 10% (n = 170); AID 2547; further: potency means the concentration at half of the fitted maximal effect; on the % scale 0 is the no-effect control and ±100 the full control effect
# Pol kappa inh-2: Pol kappa (human) inhibition, cherry-pick confirmation; shares compounds with Pol eta inh-1; purified Pol-kappa, fluorescent strand-displacement substrate; Potency, µM, most hits filed as inhibitors; actives 76% (n = 920); AID 720501; further: potency means the concentration at half of the fitted maximal effect
# Pol eta inh-2: Pol eta (human) inhibition, cherry-pick confirmation. shares compounds with Pol eta inh-1. Pol eta primer extension, TAMRA/BHQ fluorescence, 10 min. Potency, µM, hits mostly inhibitors. actives 64% (n = 2,600). AID 720502; further: potency means the concentration at half of the fitted maximal effect
# Active calls of the source: *; ? = inconclusive; . = no result shown; [ ] = another dose, or the depositor's remark. The call rests on the fitted dose curve; in most records, active means well fitted curve in the direction sought with a large enough effect; inconclusive means small, poorly fitted or top-dose-only effect, or another doubt; inactive means no such curve, though single readings can be large; an effect the other way counts as inactive or inconclusive.
SMILES,Pol kappa inh-1,L3MBTL1 inh,Pol iota inh,POLB inh,Pol eta inh-1,APEX1 inh,Pol eta inh-2,others
O=C(O)c1cccc(S(=O)(=O)N2CCC(n3nnc4cc(C(F)(F)F)ccc43)CC2)c1,-13.9%,.,60.8%,45.8%,2.6%,-1.1%,.,GALK confirm=?;Redox cycling=-24.6%;HEK293 viability=2.2%
COc1cc(/C=C2\SC(=S)N(NS(=O)(=O)c3ccc(C)cc3)C2=O)ccc1O,?,-13.3%,39.8µM*,39.8µM*,?,-11.2%,.,Pol kappa inh-2=?
C=CCOC(=O)C1=C[C@H](c2ccc(Br)cc2)C[C@H](OCc2ccc(CO)cc2)O1,-24.5%,.,-7.9%,.,-17.5%,.,.,
CC(Sc1ccsc1[N+](=O)[O-])C(=O)N1CCN(c2ccccn2)CC1 (stereo not drawn),?,1.6%,?,-0.8%,35.5µM*,-3.8%,75.7*,
Cc1ccc(C)c(CN2C(=O)CSc3ccc(C(=O)NCCN4CCOCC4)cc32)c1,-4.7%,.,106.0%,-12.1%,-5.3%,38.4%,.,GALK confirm=-10.1%;Redox cycling=-9.2%;HEK293 viability=1.0%
CCOC(=O)CCCC(=O)N1CCN(/[N+]([O-])=N/Oc2ccc([N+](=O)[O-])cc2[N+](=O)[O-])CC1,4.6%,.,?,.,.,.,.,
O=C1CCCC2=C1C1(CCCCC1)N=C(Nc1nc3ccccc3o1)N2,-10.1%,-12.8%,1.0%,-22.9%,-17.2%,6.6%,.,GALK confirm=16.8µM*;Redox cycling=-5.4%;HEK293 viability=-1.6%
COc1ccc(N=Cc2c(O)n(-c3cccc(C)n3)c(=O)c3ccccc23)c(OC)c1,-12.5%,.,35.9%,?,?,-0.2%,.,
COc1ccc(Nc2c3c(nc4ccc(NC(=O)/C=C/c5cccc(OC)c5OC)cc24)CCCC3)cc1OC,12.6µM*,.,?,?,-7.5%,.,.,Pol kappa inh-2=3.36*
O=C(CCC(=O)c1cccs1)NNC(=O)c1ccccc1O,?,?,?,.,28.2µM*,0.1%,?,
O=[N+]([O-])c1ccc(Cl)c2c1C1C=CCC1C(c1ccccn1)N2 (stereo not drawn),?,?,?,35.5µM*,50.1µM*,-11.2%,?,
C=C1C(=O)OC2C1CCC(C)C1C=CC(=O)C12C (stereo not drawn),-38.6%,.,44.7µM*,.,14.1µM*,.,?,
O=C1NN(c2ccc(Br)cc2)C(=O)/C1=C\c1ccc(O)cc1O,-38.2%,-9.6%,?,3.4%,4.1%,6.0%,.,GALK confirm=47.3µM*;Redox cycling=-3.5%;HEK293 viability=-3.7%
COc1ccc2occ(CC(=O)Nc3ccc(S(=O)(=O)Nc4nc(C)cc(C)n4)cc3)c2c1,?,.,79.4µM*,28.2µM*,25.1µM*,.,?,Pol kappa inh-2=42.3*
CC(=O)c1ccc(NC(=S)Nc2cccc3cnccc23)cc1,-13.5%,.,41.7%,?,9.9%,2.0%,.,GALK confirm=?;Redox cycling=10.6µM*;HEK293 viability=2.2%
CC(=O)Nc1ccc(NC(=O)C(OC(=O)c2ccccc2)C(OC(=O)c2ccccc2)C(=O)O)cc1 (stereo not drawn),-22.1%,3.6%,62.4%,-21.7%,-0.1%,2.1%,.,
COc1ccccc1C(=O)Nc1nc2nc(C)c(Cc3ccccc3)c(=O)n2[nH]1,-22.8%,.,18.3%,-10.7%,?,.,75.7*,
O=C(O)c1ccc(NS(=O)(=O)c2cc(Cl)sc2Cl)cc1,2.6%,.,87.6%,8.5%,-22.5%,12.4%,.,
CCOc1cc(-c2ccc(OC(=O)c3ccccc3)c(OC)c2)cc(=O)c2c(C)oc(C)c12,3.9%,.,26.9%,-18.1%,-20.9%,.,.,
O=C1CCNc2ccc(-c3ccccc3)cc21,1.3%,20.7%,13.8%,7.7%,-12.6%,20.9%,.,
Cc1ccc(O)c(N=Cc2cc(Cc3ccccc3)cc([N+](=O)[O-])c2O)c1,?,-19.7%,?,5.62µM*,79.4µM*,-11.6%,.,Pol kappa inh-2=67*
COc1cc(/C=N/NC(=O)c2ccncc2)c([N+](=O)[O-])cc1OC,1.0%,.,?,2.6%,-14.0%,0.1%,.,
Cc1ccc(C)c(Nc2nc3c(S(=O)(=O)c4ccc(Br)cc4)nnn3c3ccsc23)c1,?,.,44.7µM*,17.8µM*,-25.5%,.,.,Pol kappa inh-2=21.2*
COc1ccc(C(=O)NCCc2c[nH]c3ccccc23)cc1OC,-9.8%,2.6%,12.9%,-30.0%,2.2%,-15.5%,.,
COc1ccc(N/N=C(/C#N)S(=O)(=O)c2nsc(C)c2C#N)cc1,-12.5%,.,6.0%,-2.1%,0.0%,1.0%,.,GALK confirm=?;Redox cycling=8.2%;HEK293 viability=10.8%
SMILES,Pol kappa inh-1,L3MBTL1 inh,Pol iota inh,POLB inh,Pol eta inh-1,APEX1 inh,Pol eta inh-2,others
CCOC(=O)C(=O)NCc1ccc(/C=C2/N=C(C)C(C(=O)OCC)=C2O)o1,?,?,?,?,-10.7%,-1.9%,.,
O=C1Nc2ccccc2SC(c2ccccc2)C1O (stereo not drawn),79.4µM*,.,?,22.4µM*,2.82µM*,?,?,
CN(C)N=Nc1ccc(/C=C2\C=Cc3ccccc32)cc1,-7.3%,.,5.4%,.,.,.,.,
Cc1ccc(C(=O)N/C(=C\c2ccc(Cl)cc2)C(=O)NCCN2CCOCC2)cc1,1.2%,.,87.1%,0.4%,-7.0%,83.3%[12.4 µM],.,GALK confirm=-5.5%;Redox cycling=-1.8%;HEK293 viability=-2.4%
COc1ccccc1Nc1c2c(nc3ccc(NC(=O)/C=C/c4cccc(OC)c4OC)cc13)CCCC2,?,.,-14.7%,-22.4%,7.3%,.,.,Pol kappa inh-2=0.844*
COc1ccc(Cl)cc1NC(=O)c1c(NCc2ccc(C)o2)sc2c1CCCC2,-9.1%[60.1 µM],.,?,1.8%,50.1µM*,.,?,
Cc1c(Cl)cnc(NC(=O)COC(=O)c2ccc([N+](=O)[O-])s2)c1Cl,-44.2%,?,25.1µM*,28.2µM*,17.8µM*,?,84.9*,

# Screens: PubChem BioAssay, National Center for Advancing Translational Sciences (NCATS)
